Measured values: PubChem BioAssay (Tox21)
Results filed as inconclusive are left out. Entries that show only a call come without a potency. The source made the active and inactive calls. Calls come from the whole dose curve; as a rule, active = well fitted curve in the direction sought with a large enough effect in the repeat runs; inconclusive = weak or mixed curves; inactive = no such curve, though single readings can be large; an effect the other way counts as inactive or inconclusive.

Assays:
[1] = target: Cytochrome P450 2C19 (Homo sapiens) (UniProt P33261); assay: Cytochrome P450 Family 2 Subfamily C Member 19 (CYP2C19) small molecule antagonists: luciferase reporter qHTS assay (AID 1671197); note: nearly all actives have a fitted effect of over 65% in size
Chain of Cytochrome P450 2C19 (Homo sapiens) (P33261 whole entry, looked up): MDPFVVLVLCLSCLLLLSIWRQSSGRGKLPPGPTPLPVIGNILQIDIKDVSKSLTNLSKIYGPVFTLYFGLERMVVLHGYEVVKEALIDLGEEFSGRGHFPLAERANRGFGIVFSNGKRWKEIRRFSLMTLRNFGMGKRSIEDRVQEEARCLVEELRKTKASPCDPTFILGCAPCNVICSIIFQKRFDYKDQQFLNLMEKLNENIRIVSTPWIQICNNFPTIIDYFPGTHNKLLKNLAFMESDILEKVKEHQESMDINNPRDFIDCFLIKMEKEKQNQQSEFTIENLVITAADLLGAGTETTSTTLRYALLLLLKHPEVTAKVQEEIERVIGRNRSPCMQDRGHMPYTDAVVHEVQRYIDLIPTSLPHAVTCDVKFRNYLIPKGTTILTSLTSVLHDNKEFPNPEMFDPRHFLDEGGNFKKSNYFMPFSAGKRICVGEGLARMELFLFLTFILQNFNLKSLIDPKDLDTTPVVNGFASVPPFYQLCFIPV
In short: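 Relative luminescence units recorded 20 min after the detection reagent stopped a 1 h, 37C CYP2C19 reaction on proluciferin substrate, which was started by NADPH regeneration following 10 min room-temperature compound preincubation; ketoconazole positive control.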

[2] = target: Cytochrome P450 1A2 (Homo sapiens) (UniProt P05177); assay: Cytochrome P450 Family 1 Subfamily A Member 2 (CYP1A2) small molecule antagonists: luciferase reporter qHTS assay (AID 1671199); note: nearly all actives have a fitted effect of over 50% in size
Chain of Cytochrome P450 1A2 (Homo sapiens) (P05177 whole entry, looked up): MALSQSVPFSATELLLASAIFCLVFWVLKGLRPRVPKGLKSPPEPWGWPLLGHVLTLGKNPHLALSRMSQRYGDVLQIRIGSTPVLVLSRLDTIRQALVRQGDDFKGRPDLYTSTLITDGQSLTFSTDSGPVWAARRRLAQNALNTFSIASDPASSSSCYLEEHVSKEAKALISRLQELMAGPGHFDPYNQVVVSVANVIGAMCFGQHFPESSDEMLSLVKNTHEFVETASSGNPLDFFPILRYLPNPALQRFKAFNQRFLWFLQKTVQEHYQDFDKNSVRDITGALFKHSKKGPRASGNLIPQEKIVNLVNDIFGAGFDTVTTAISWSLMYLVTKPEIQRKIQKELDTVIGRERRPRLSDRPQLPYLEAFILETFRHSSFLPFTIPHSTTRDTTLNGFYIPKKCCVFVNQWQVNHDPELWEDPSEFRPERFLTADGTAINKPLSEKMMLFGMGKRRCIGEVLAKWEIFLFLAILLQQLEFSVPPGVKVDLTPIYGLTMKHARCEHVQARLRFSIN
In short: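 Luminescence from luciferin formed by CYP1A2 from a proluciferin substrate, read 20 min after detection reagent. Compound was pre-incubated 10 min with enzyme-substrate, and reaction started with NADPH regeneration solution for 1 h at room temperature; furafylline control.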

[3] = target: Voltage-gated inwardly rectifying potassium channel KCNH2 (Homo sapiens) (UniProt Q12809); assay: Human Ether-a-go-go-Related Gene (hERG) channel small molecule antagonists: fluorescence cell-based qHTS assay (AID 1671200); note: nearly all actives have a fitted effect of over 50% in size
Chain of Voltage-gated inwardly rectifying potassium channel KCNH2 (Homo sapiens) (Q12809 whole entry, looked up): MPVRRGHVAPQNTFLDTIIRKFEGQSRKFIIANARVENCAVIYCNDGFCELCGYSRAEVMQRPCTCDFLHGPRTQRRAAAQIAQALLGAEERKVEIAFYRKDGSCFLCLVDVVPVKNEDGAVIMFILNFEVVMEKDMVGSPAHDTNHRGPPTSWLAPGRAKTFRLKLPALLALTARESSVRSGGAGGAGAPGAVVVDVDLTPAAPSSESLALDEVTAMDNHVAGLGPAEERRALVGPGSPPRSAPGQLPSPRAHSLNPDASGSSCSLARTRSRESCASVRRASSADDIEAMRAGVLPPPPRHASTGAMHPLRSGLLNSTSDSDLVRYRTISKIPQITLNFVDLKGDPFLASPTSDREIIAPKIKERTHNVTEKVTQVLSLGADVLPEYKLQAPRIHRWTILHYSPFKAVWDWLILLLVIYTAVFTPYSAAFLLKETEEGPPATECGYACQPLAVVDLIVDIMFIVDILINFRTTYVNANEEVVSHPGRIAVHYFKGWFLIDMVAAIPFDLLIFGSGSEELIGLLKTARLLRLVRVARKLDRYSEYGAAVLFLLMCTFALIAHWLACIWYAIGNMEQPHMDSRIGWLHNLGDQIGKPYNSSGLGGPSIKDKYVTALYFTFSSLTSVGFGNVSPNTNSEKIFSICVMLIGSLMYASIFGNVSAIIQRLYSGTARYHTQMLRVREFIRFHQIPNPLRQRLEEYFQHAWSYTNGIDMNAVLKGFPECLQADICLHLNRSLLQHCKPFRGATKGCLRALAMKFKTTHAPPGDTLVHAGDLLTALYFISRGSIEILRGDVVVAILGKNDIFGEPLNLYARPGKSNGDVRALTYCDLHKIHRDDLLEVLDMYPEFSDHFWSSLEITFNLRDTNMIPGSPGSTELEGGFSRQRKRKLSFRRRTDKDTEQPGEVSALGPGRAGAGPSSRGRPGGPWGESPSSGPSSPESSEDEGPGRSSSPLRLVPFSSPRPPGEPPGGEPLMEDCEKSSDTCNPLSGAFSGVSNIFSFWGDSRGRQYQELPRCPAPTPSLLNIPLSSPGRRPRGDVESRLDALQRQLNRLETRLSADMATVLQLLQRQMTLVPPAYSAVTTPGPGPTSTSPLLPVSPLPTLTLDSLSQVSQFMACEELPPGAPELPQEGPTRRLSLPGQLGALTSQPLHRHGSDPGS
In short: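 Channel function was assessed by thallium flux. Cells seeded the previous day and kept at 37 C took up FluxOR II dye over 1 h in the dark at room temperature, then sat another 10 min before stimulation.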

[4] = target: Cytochrome P450 3A4 (Homo sapiens) (UniProt P08684); assay: Cytochrome P450 Family 3 Subfamily A Member 4 (CYP3A4) small molecule antagonists: luciferase reporter qHTS assay (AID 1671201); note: nearly all actives have a fitted effect of over 50% in size
Chain of Cytochrome P450 3A4 (Homo sapiens) (P08684 whole entry, looked up): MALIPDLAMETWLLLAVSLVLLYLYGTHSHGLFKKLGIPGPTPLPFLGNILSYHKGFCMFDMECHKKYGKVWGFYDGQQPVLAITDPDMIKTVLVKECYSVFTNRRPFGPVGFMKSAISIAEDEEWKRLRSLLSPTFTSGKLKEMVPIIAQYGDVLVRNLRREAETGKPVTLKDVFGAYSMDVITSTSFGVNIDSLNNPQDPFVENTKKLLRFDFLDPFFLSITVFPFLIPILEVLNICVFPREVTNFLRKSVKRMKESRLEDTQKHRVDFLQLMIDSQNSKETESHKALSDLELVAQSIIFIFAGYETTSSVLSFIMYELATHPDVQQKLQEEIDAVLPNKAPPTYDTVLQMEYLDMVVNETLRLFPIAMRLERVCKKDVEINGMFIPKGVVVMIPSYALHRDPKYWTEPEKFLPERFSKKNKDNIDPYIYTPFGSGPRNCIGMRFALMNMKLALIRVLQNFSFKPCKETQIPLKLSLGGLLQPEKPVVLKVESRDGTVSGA
In short: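 Compounds in DMSO were pin-transferred onto CYP3A4 enzyme-substrate mix and held 10 min at room temperature. NADPH regenerating solution started the reaction for 1 h; luciferin detection reagent stopped it, and luminescence was read after 20 min.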
Potency is the fitted concentration of half-maximal effect.

| SMILES | Potency [1] | Potency [2] | Potency [3] | Potency [4] |
| --- | --- | --- | --- | --- |
| Cc1cc(C)c(C)c(O)c1 | inactive | 31.7 µM (active) | inactive | inactive |
| O=C(NC1CCN(CCc2c[nH]c3ccccc23)CC1)c1ccccc1 | inactive | inactive | 4.77 µM (active) | – |
| CC(=O)Nc1ccn(C2COC(COC(=O)c3ccccc3)O2)c(=O)n1 (centres undefined) | inactive | 24.5 µM (active) | inactive | inactive |
| CCCC1CCCC(=O)O1 (centres undefined) | inactive | inactive | inactive | 39.9 µM (active) |
| CC(C)C[C@H](NC(=O)[C@H](Cc1ccccc1)NC(=O)c1cnccn1)B(O)O | 34.7 µM (active) | 24.5 µM (active) | inactive | – |
| Nc1ccc(F)cc1F | inactive | inactive | inactive | inactive |
| Clc1cccc(C(c2ccc3nc[nH]c3c2)n2ccnc2)c1 (centres undefined) | 2.75 µM (active) | 15.5 µM (active) | inactive | – |
| CCCCCCCCCCCC(=O)OCC | inactive | inactive | inactive | inactive |
| CC[C@H](NC(C)C)[C@H](O)c1ccc(O)c2[nH]c(=O)ccc12 | inactive | inactive | inactive | inactive |
| Cc1cc(C)n(CO)n1 | inactive | inactive | inactive | inactive |
| CCOc1cc(OCC)c(C(C)=O)cc1OCC | 69.8 µM (active) | 1.11 µM (active) | inactive | 35 µM (active) |
| COc1cc(C)c(Cc2cnc(N)nc2N)cc1OC | inactive | inactive | inactive | inactive |
| Cc1ccc(NC=O)c(C)c1 | inactive | 35.6 µM (active) | inactive | – |
| Cc1ccc(NC(=O)c2ccc(CN3CCN(C)CC3)cc2)cc1Nc1nccc(-c2cccnc2)n1 | inactive | inactive | – | – |
| CCC1=C(C)CN(C(=O)NCCc2ccc(S(=O)(=O)NC(=O)NC3CCC(C)CC3)cc2)C1=O (centres undefined) | inactive | inactive | inactive | inactive |
| O=C(O)c1ccccc1[N+](=O)[O-] | inactive | inactive | inactive | inactive |
| CCCOC(C)=O | inactive | inactive | inactive | inactive |
| CCOc1ccc(NC(C)=O)cc1N | 36.1 µM (active) | 16.1 µM (active) | inactive | – |
| CS(C)=O | inactive | inactive | inactive | inactive |
